This is a sample that favours compounds with a hit; in the whole collection about 3.6% have one here.
LDHA inh – blocks human lactate dehydrogenase A; P00338; purified LDHA, NADH/diaphorase-resazurin fluorescence; hits give low values; activity change, % (values are at about 110 or 230 µM); actives 0.15% (n = 480,000); AID 1347041; in the data active = activity change below about -30%
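Enzyme activity of human lactate dehydrogenase 5 (2 nM; 0.06 mM NADH, 0.2 mM pyruvate, 5 min, RT) is measured via a resazurin/diaphorase fluorescence readout of residual NADH.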
D1 PAM – human D1 dopamine receptor positive modulation. P21728. HEK293 TREx D1 cells, calcium flux, dopamine EC20 potentiation. potentiation, % at 10 µM. actives 0.036% (n = 360,000). AID 504651; in the data active = potentiation above about 30%
Target sequence (P21728 whole entry, looked up): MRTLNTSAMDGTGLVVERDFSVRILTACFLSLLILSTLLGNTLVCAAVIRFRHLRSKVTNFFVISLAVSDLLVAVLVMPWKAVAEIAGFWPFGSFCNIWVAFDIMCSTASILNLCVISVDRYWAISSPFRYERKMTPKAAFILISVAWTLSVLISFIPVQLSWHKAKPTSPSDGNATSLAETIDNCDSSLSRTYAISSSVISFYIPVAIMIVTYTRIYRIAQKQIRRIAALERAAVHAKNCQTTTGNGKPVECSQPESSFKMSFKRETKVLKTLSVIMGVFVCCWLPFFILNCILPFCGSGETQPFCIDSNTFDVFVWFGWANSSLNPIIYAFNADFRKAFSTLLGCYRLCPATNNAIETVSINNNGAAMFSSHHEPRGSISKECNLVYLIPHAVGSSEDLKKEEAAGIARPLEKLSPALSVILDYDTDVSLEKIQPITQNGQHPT
D1 agonist – agonists of human D1 dopamine receptor; actives 1% (n = 360,000); activation, % at 2 µM; AID 504660; HEK293 T-REx D1 cells, calcium flux, agonist mode
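Inducible HEK293 T-REx D1 cells, force-coupled to calcium signalling, were plated at 4000 cells/well with tetracycline and held overnight at 30 C. After no-wash calcium dye loading, compound-evoked calcium rise over 180 s flagged agonists.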
D1 antag – human D1 dopamine receptor antagonism | P21728 | HEK293 TREx D1 cells, calcium flux, dopamine EC80; hits give low values | activity change, negative = inhibition, % at 10 µM | actives 3.2% (n = 360,000) | AID 504652; in the data active = activity change below about -30%
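Compound effects on dopamine-evoked calcium signalling were measured in tetracycline-induced HEK293 Trex D1 cells. Dopamine at EC80 followed a 180 s compound pre-read, and fluorescence was tracked kinetically for 180 s more.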
TRHR PAM – TRH receptor (human) allosteric enhancement; TRHR cells, fluo-8 calcium fluorescence, EC20 TRH enhancement; enhancement, % at 2 µM; actives 0.66% (n = 360,000); AID 493056; in the data active = enhancement above about 30%
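Enhancer read-out: after compound pinning and an initial kinetic agonist-mode read, an EC20 of TRH (10 nM final) was injected and fluo-8 calcium signal (Ex 480/Em 530) followed at 1 s/cycle for 100 cycles in TRHR-expressing cells.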
TRHR ag – activates the human TRH receptor; P34981; TRHR cells, calcium flux fluo-8, FDSS agonist mode; activation, % at 2 µM; actives 0.18% (n = 360,000); AID 493084
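Agonist-mode FDSS calcium read (Ex 480/Em 530, 1 s cycles) in 1536-well TRHR cells with fluo-8 dye, after 10-cycle baseline and 23 nL compound addition; TRH at EC20 (10 nM final) added afterwards for the enhancer phase.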
Of the large screens only hits and unclear results are named; the others gave an inactive call; ! = a repeat was not active. Cut-off read from the data, not from the text of the source, unless noted: active = activation above about 30%; inactive = the rest.

COc1ccc(NC(=O)CSc2nnnn2C)c([N+](=O)[O-])c1	none
CCOC(=O)N1CCN(C(=O)c2c[nH]c3ccc(S(=O)(=O)N(C)c4ccc(OCC)cc4)cc3c2=O)CC1	D1 antag -89
COc1ccc(N)c2c1C(=O)c1ccccc1C2=O	none
CCCOc1cc(NCc2ccccc2)c2ncn(C(C)C)c2c1	D1 agonist 33
Cc1cc(NC(=O)/C(C#N)=C/c2ccco2)n(-c2ccccc2)n1	none
O=C(COc1ccccc1)NCCS(=O)(=O)N1CCN(c2ccccc2)CC1	D1 antag -35
COc1cc(CN2CC(=O)N(c3ccc(C)c(C)c3)C2=S)cc(OC)c1OC	none
COc1ccccc1CNC(=O)CCC1N=C2c3ccccc3N=C(SCC(N)=O)N2C1=O (stereo unspecified)	D1 antag -37
Cc1cc(OCC(=O)Nc2ccc(N3CCN(S(C)(=O)=O)CC3)cc2)ccc1Cl	none (no result: D1 PAM, D1 agonist, D1 antag, TRHR PAM, TRHR ag)
O=C(O)c1cnc(OCC(F)(F)F)c(Cl)c1	none (no result: D1 PAM, D1 agonist, D1 antag, TRHR PAM, TRHR ag)
COc1ccc(-c2[nH]c(-c3ccc4c(c3)OCO4)nc2-c2ccccc2)cc1	D1 antag -76
O=C1/C(=C/c2cccc(F)c2)Oc2cc(O)ccc21	D1 agonist 34.5, D1 antag -36.4
COCC(C)n1c(C)cc(C(=O)COC(=O)c2n[nH]c3ccccc23)c1C (stereo unspecified)	D1 antag -48
COc1ccccc1C=CC(=O)C=Cc1ccccc1OC	none (no result: D1 PAM, D1 agonist, D1 antag, TRHR PAM, TRHR ag)
COc1ccccc1NC(=O)c1ccc(S(=O)(=O)N2CCCC2)cc1	none
Cc1nc2c(Cl)cccc2c2c1CC(CBr)O2 (stereo unspecified)	D1 antag -31
CNCC[C@H](Oc1cccc2ccccc12)c1cccs1	D1 agonist 61
COc1ccc(C2NC(C(=O)O)Cc3c2[nH]c2ccccc32)cc1CN1CCN(c2ccc(F)cc2)CC1 (stereo unspecified)	D1 antag -48
Cc1cccc(C(=O)NC(=S)NNC(=O)c2ccccc2Cl)c1	D1 agonist 301, D1 antag -35, TRHR ag 35
CCOc1ccc(-c2cc(NC(=O)c3c(F)cccc3F)c(C(=O)O)s2)cc1	D1 antag -48.7
CC(=O)N1c2ccccc2C(=O)C1N1CCN(c2ccc(F)cc2)CC1 (stereo unspecified)	D1 antag -46
COc1ccc(Cl)cc1NC(=O)C(=O)NCc1ccncc1	D1 antag -38
C/C=C/C=C/C(=O)OCC(=O)c1ccc2c(c1)OCO2	none (no result: D1 PAM, D1 agonist, D1 antag, TRHR PAM, TRHR ag)
O=C(Nc1ccc(S(=O)(=O)N2CCCC2)cc1)c1cnccn1	none
COc1ccc(C(CNC(=O)c2ccc(C)c(S(=O)(=O)Nc3ccccc3OC)c2)N2CCCC2)cc1 (stereo unspecified)	D1 antag -38.4
COc1ccc(CCN(C)CC(O)COC(c2ccc(F)cc2)c2ccc(F)cc2)cc1OC (stereo unspecified)	D1 agonist 33
Cc1nn(-c2ccccc2)c(Cl)c1/C=N/NC(N)=O	D1 antag -32
CCC1=Nc2cc(C(=O)NCCN3CCCC3)ccc2Sc2ccccc21	D1 antag -30.4
O=C1OC(c2ccc(Cl)cc2)=C/C1=C/c1cccnc1	none
CN(Cc1ccccc1)C(=S)NC(=O)c1ccccc1	TRHR PAM 31
O=C(COc1ccccc1)NCC(c1ccco1)N1CCN(c2ccc(F)cc2)CC1 (stereo unspecified)	D1 antag -64
CCNC(=O)C1CCN(CC(C)C)CC1	none (no result: D1 PAM, D1 agonist, D1 antag, TRHR PAM, TRHR ag)
O=C(Oc1ccc(Cl)cc1)N1CCOCC1	none
CCCn1c(=O)n(CC(=O)NCc2nnc3n2CCCCC3)c2ccccc21	none (no result: D1 PAM, D1 agonist, D1 antag, TRHR PAM, TRHR ag)
Cc1ccc(CCNC(=O)c2ccc(CSCc3ccc(C)cc3)o2)cc1	D1 agonist 30.5
O=C(CC1Nc2ccccc2NC1=O)c1ccccc1 (stereo unspecified)	D1 agonist 68 (no result: LDHA inh)
CCC(Sc1nc2ncccc2[nH]1)C(=O)NC1CCC(C)CC1 (stereo unspecified)	none
Cc1ccc(S(=O)(=O)N2CCN(c3ccc([N+](=O)[O-])c4cccnc34)CC2)cc1	LDHA inh -31!

Screens (PubChem)
